Data reported in the supplement of paper PMC9254222.
Whole data set: some 1,100 compounds, median “Renilla luciferase signal (cell health) relative to plate median” near 0.97, cut for the highest 2% near 1.6. The sample holds the highest values, similar compounds and a random draw of the others, so the mix is not that of the screen.

Tested on: HEK293T (UBE3A T485A transfected, BAR Wnt reporter)
Experiment: Renilla luciferase signal (cell health) relative to plate median (fold (linear ratio)); higher = higher Renilla signal
Settings: 24 h
Method in brief: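 HEK293T cells were grown in DMEM with 10% FBS at 37°C and 5% CO2, at 4500 cells/well in white 384-well plates. They were transfected with a BAR firefly luciferase Wnt reporter, TK-Renilla and an expression plasmid using Fugene 6. Four hours later, robots dosed the chemicals at 0.01–100 uM for 24 h, followed by Dual-Glo luciferase readout. Wnt activity (firefly/Renilla ratio) and cell health (raw Renilla) were median-centred per plate, averaged over four biological replicates.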

SMILES | Renilla luciferase signal (concentration: 0.1 uM) | Renilla luciferase signal (concentration: 1 uM) | Renilla luciferase signal (concentration: 10 uM) | Renilla luciferase signal (concentration: 100 uM) | Renilla luciferase signal (concentration: 0.01 uM)
Cc1occc(=O)c1O [Maltol] | 0.895 | 0.982 | 0.967 | 1.11 | –
CCN(CC)CCNc1ccc(CNC=O)c2sc3ccc(OC)cc3c(=O)c12 | 0.886 | 0.626 | 0.193 | 0.0173 | –
CN(C)c1ccc(C(=C2C=CC(=[N+](C)C)C=C2)c2ccc(N(C)C)cc2)cc1.[Cl-] [Gentian Violet] | 0.155 | 0.0242 | 0.0245 | 0.0226 | –
OC12N=C(c3ccccc3)SC1Cc1cc(Cl)ccc12 (stereo not drawn) | 1.14 | 1.13 | 1.03 | 0.714 | –
Cc1cn([C@H]2C=C[C@@H](CO)O2)c(=O)[nH]c1=O [Stavudine] | 0.957 | 1.07 | 0.973 | 0.903 | –
CCOC(=O)CCC(=O)OCC [Diethyl butanedioate] | 0.922 | 0.965 | 0.973 | 1.25 | –
OCC(CO)(CBr)CBr [2,2-Bis(bromomethyl)-1,3-propanediol] | 0.999 | 0.961 | 1.01 | 1.07 | –
Cc1cc(SC2=C(O)C[C@@](CCc3ccc(N)cc3)(C(C)C)OC2=O)c(C(C)(C)C)cc1CO | 0.926 | 1.01 | 0.952 | 0.324 | –
O=C([O-])c1ccc2c(c1)nc(C(=O)NC1CCN(C3CC3)CC1)n2Cc1cc(-c2ccc(Cl)s2)on1.[Na+] | 0.987 | 0.823 | 0.947 | 0.531 | –
Cc1c(C)c2c(c(C)c1O)CCC(C)(COc1ccc(CC3SC(=O)NC3=O)cc1)O2 (stereo not drawn) [Troglitazone] | 0.923 | 0.982 | 0.892 | 0.0852 | –
COC(=O)c1ccccc1O [Methyl salicylate] | 1.22 | 1.13 | 1.23 | 0.53 | –
O.O=C1[N-]S(=O)(=O)c2ccccc21.[Na+] [Sodium saccharin hydrate] | 1.05 | 1.15 | 1.35 | 1.71 | –
O=C(O)c1cccc(N(Cc2cccnc2)c2ccc(OC(F)F)c(OC(F)F)c2)c1 | 1.15 | 1.14 | 1.24 | 0.322 | –
COc1cc(C=O)ccc1O [4-Hydroxy-3-methoxybenzaldehyde] | 0.805 | 0.833 | 0.848 | 0.902 | –
O=C(O)c1cn(C2CC2)c2cc(N3CCNCC3)c(F)cc2c1=O [Ciprofloxacin] | 0.893 | 1.01 | 0.9 | 0.336 | 1.06
CCOC(=O)c1ccc([C@H]2CC[C@H](NC[C@H](O)COc3ccc(O)c(NS(C)(=O)=O)c3)CC2)cc1.Cl | 0.973 | 0.878 | 0.753 | 0.0262 | –
CCOC(=O)C(C)Oc1ccc(Oc2cnc3cc(Cl)ccc3n2)cc1 (stereo not drawn) [Quizalofop-ethyl] | 0.758 | 0.993 | 0.953 | 1.88 | 1.1
CCCCCCCCCCCCN1CCCC1=O [1-Dodecyl-2-pyrrolidinone] | 0.846 | 0.856 | 0.929 | 0.883 | –
O=C(O)CC(O)C(=O)O (stereo not drawn) [Malic acid] | 1.33 | 1.26 | 1.32 | 1.29 | –
COCCOCCOC [Bis(2-methoxyethyl) ether] | 1.08 | 1.3 | 1.34 | 1.31 | –
c1ccc2occc2c1 [2,3-Benzofuran] | 0.785 | 0.78 | 0.808 | 1.07 | –

SMILES | Renilla luciferase signal (concentration: 0.1 uM) | Renilla luciferase signal (concentration: 1 uM) | Renilla luciferase signal (concentration: 10 uM) | Renilla luciferase signal (concentration: 100 uM) | Renilla luciferase signal (concentration: 0.01 uM)
CN(Cc1cnc2nc(N)nc(N)c2n1)c1ccc(C(=O)N[C@@H](CCC(=O)O)C(=O)O)cc1 [Methotrexate] | 0.13 | 0.0382 | 0.0865 | 0.087 | –
CCCC(=O)O [Butanoic acid] | 1.03 | 1.11 | 1.14 | 1.73 | –
CC1(C)NC(=O)N(c2ccc([N+](=O)[O-])c(C(F)(F)F)c2)C1=O [Nilutamide] | 1.05 | 1.09 | 0.995 | 0.268 | –
CC=Cc1ccc(O)c(OC)c1 [Isoeugenol] | 0.954 | 1.01 | 0.993 | 0.945 | –
O=C(N[C@@H](Cc1ccccc1)[C@@H](O)C(=O)N1C[C@@H](O)[C@@H](O)C1)c1cc2cc(Cl)ccc2[nH]1 [Ingliforib] | 0.797 | 0.711 | 0.851 | 0.148 | –
CC(C)(C)c1cc(O)ccc1O [tert-Butylhydroquinone] | 0.651 | 0.859 | 0.989 | 0.227 | –
CCCCCCCCCC(=O)O [Decanoic acid] | 0.743 | 0.768 | 0.634 | 0.979 | –
c1ccc2cc3ccccc3cc2c1 [Anthracene] | 1.34 | 1.26 | 0.952 | 0.992 | –
COC(=O)CCCCC(=O)OC [Dimethyl adipate] | 0.854 | 0.917 | 0.874 | 1.11 | –
c1ccc2c(c1)ccc1ccccc12 [Phenanthrene] | 0.817 | 0.792 | 0.858 | 0.898 | –
COc1cc(S(=O)(=O)[O-])c(C)cc1/N=N/c1c(O)ccc2cc(S(=O)(=O)[O-])ccc12.[Na+].[Na+] | 0.934 | 0.936 | 0.887 | 0.502 | –
Cl.Nc1ccn([C@@H]2O[C@H](CO)[C@@H](O)[C@@H]2O)c(=O)n1 [Cytarabine hydrochloride] | 0.829 | 0.907 | 0.626 | 0.809 | –
O=C(O)CCCCC(=O)O [Hexanedioic acid] | 0.851 | 0.762 | 0.865 | 1.08 | –
CCOc1ccc2c(c1)C(C)=CC(C)(C)N2 [Ethoxyquin] | 1 | 1.01 | 0.86 | 0.0339 | –
Cc1nc(C)nc(N2C[C@@H](C)N(c3ccnc([C@@H](C)O)n3)[C@@H](C)C2)n1 | 0.951 | 1.05 | 1.15 | 1.28 | –
C[C@]12CC[C@@H]3c4ccc(O)cc4C[C@@H](CCCCCCCCCS(=O)CCCC(F)(F)C(F)(F)F)[C@H]3[C@@H]1CC[C@@H]2O (stereo partly drawn) [Fulvestrant] | 1.07 | 1.04 | 1.09 | 0.48 | –
CC(C)CC(C=O)NC(=O)C(CC(C)C)NC(=O)C(CC(C)C)NC(=O)OCc1ccccc1 (stereo not drawn) | 0.675 | 0.0628 | 0.00775 | 0.00453 | 0.694
CCCN(CCC)C(=O)SCC | 0.898 | 1.09 | 0.918 | 2.92 | 0.911
CCCOC(=O)NCCCN(C)C.Cl [Propamocarb hydrochloride] | 0.992 | 0.949 | 0.972 | 1.17 | 0.977
CCCCC(CC)CO (stereo not drawn) [2-Ethyl-1-hexanol] | 0.758 | 0.775 | 0.504 | 1.25 | –
O=c1ccn(C2OC(COP(=O)(O)OP(=O)(O)OP(=O)(O)O)C(O)C2O)c(=O)[nH]1 (stereo not drawn) | 0.813 | 0.949 | 0.922 | 2.08 | 0.681

SMILES | Renilla luciferase signal (concentration: 0.1 uM) | Renilla luciferase signal (concentration: 1 uM) | Renilla luciferase signal (concentration: 10 uM) | Renilla luciferase signal (concentration: 100 uM) | Renilla luciferase signal (concentration: 0.01 uM)
N=C(N)c1ccc(OCCCCCOc2ccc(C(=N)N)cc2)cc1.O=S(=O)(O)CCO.O=S(=O)(O)CCO [Pentamidine isethionate] | 1.02 | 2.37 | 0.453 | 0.0508 | –
CCCCCCCC/C=C\CCCCCCCC(=O)OC[C@@H](O)[C@H]1OC[C@H](O)[C@H]1O [Sorbitan, mono-(9Z)-9-octadecenoate] | 1 | 0.88 | 0.863 | 0.85 | –
CCCCCC(=O)O [Hexanoic acid] | 1.26 | 1.16 | 1.24 | 1.41 | –
O=C(O)c1cccc(C[C@@H]2COc3ccc(OCc4nc5cc(F)ccc5s4)cc3[C@@H]2O)c1 | 1.04 | 1.05 | 1.17 | 0.94 | –
C=CCCCCCCCCCCCC [1-Tetradecene] | 1.14 | 1.17 | 0.992 | 1.23 | –
Cc1ccc(N)cc1O [5-Amino-2-methylphenol] | 1 | 1.22 | 1.28 | 1.78 | –
CCCCOC(=O)c1ccc(O)cc1 [Butylparaben] | 0.848 | 0.85 | 0.756 | 0.258 | –
O=C1OC(=O)C2C3C=CC(C3)C12 (stereo not drawn) [2-Norbornene-5,6-dicarboxylic anhydride] | 0.885 | 0.853 | 0.966 | 1.39 | –
CCN(CC)C(=O)c1cccc(C)c1 | 0.897 | 0.949 | 0.847 | 1.79 | 0.895
CCCCCCCCOC(=O)c1cc(O)c(O)c(O)c1 [Octyl gallate] | 0.909 | 0.947 | 0.814 | 0.0786 | –
CCCCCCc1ccc(O)cc1O [4-Hexylresorcinol] | 0.881 | 1.04 | 0.888 | 0.0332 | –
CCOCCO [2-Ethoxyethanol] | 1.23 | 1.26 | 1.38 | 1.66 | –
COc1cccc(-c2ccc(/C=C\CN3CCCCCC3)cc2Cl)c1.Cl | 1.01 | 1.16 | 1.14 | 2.06 | –
c1ccc2ccccc2c1 [Naphthalene] | 1.18 | 1.14 | 1.33 | 1.64 | –
O=C(CCCCCCCCc1cccnc1)N1CCC(C=C(c2ccccc2)c2ccccc2)CC1 | 0.898 | 0.875 | 0.939 | 0.0905 | –
Sc1nc2ccccc2s1 [2-Mercaptobenzothiazole] | 0.981 | 0.791 | 0.768 | 0.92 | –
CCCCCOC(=O)COc1cc(N2C(=O)C3=C(CCCC3)C2=O)c(F)cc1Cl [Flumiclorac-pentyl] | 0.9 | 1.01 | 0.974 | 1.62 | 0.938
CN(C)C(=O)Nc1ccc(Cl)c(Cl)c1 [Diuron] | 1.11 | 1.06 | 0.951 | 0.328 | 0.747
OC[C@H]1O[C@@H]2O[C@H]3[C@H](O)[C@@H](O)[C@@H](O[C@H]4[C@H](O)[C@@H](O)[C@@H](O[C@H]5[C@H](O)[C@@H](O)[C@@H](O[C@H]6[C@H](O)[C@@H](O)[C@@H](O[C@H]7[C@H](O)[C@@H](O)[C@@H](O[C@H]1[C@H](O)[C@H]2O)O[C@@H]7CO)O[C@@H]6CO)O[C@@H]5CO)O[C@@H]4CO)O[C@@H]3CO [alpha-Cyclodextrin] | 1.12 | 1.05 | 1.05 | 1.77 | –
CCSC(=O)N(CC(C)C)CC(C)C [Butylate] | 1.15 | 1.07 | 1.09 | 1.59 | 1.09
